From PubChem BioAssay AID1159580 (chemical genetic matrix, 2015)
Out of some 5,500 compounds screened, about 2,000 (36%) were called active. Not shown: some 18% with an inconclusive outcome. No stated cut-off is given here; in the data, active means normalized growth mostly below about 0.91 (no sharp cut-off); inconclusive means no clear call, values can overlap the other calls; inactive means mostly above about 0.92. The list shows a part of the results.

Experiment: chemical genetic growth profiling, strain panel (AID 1159580);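 further: tested at 20 µM; growth read once vehicle control cultures reached saturation at 30 °C; 1 = growth at the plate median or of vehicle wells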
Details: growth OD
[1] = S. cerevisiae deletion strains, locus YHR030C, strain SLT2, stronger effect = lower value
[2] = S. cerevisiae deletion strains, locus YJL187C, strain SWE1, stronger effect = lower value

Measured: normalized growth

COC(=O)c1cccc(NC(=O)CC2C(=O)NCCN2C(=O)c2cccs2)c1 (centres undefined)
inactive: S. cerevisiae deletion strains, locus YAL013W, strain DEP1, stronger effect = lower value 1.02 | S. cerevisiae deletion strains, locus YBR229C, strain ROT2, stronger effect = lower value 1.02 | S. cerevisiae deletion strains, locus YDL101C, strain DUN1, stronger effect = lower value 1 | S. cerevisiae deletion strains, locus YDL134C, strain PPH21, stronger effect = lower value 1.04 | S. cerevisiae deletion strains, locus YDR150W, strain NUM1, stronger effect = lower value 0.982 | S. cerevisiae deletion strains, locus YEL061C, strain CIN8, stronger effect = lower value 1.01 | S. cerevisiae deletion strains, locus YGR078C, strain PAC10, stronger effect = lower value 1.01 | [1] 1.07 | S. cerevisiae deletion strains, locus YHR087W, strain rtc3, stronger effect = lower value 0.987 | [2] 0.989 | S. cerevisiae deletion strains, locus YJR043C, strain POL32, stronger effect = lower value 1.02 | S. cerevisiae deletion strains, locus YJR075W, strain HOC1, stronger effect = lower value 1.01 | S. cerevisiae deletion strains, locus YLR039C, strain RIC1, stronger effect = lower value 1.02 | S. cerevisiae deletion strains, locus YLR058C, strain SHM2 (second series), stronger effect = lower value 0.996 | S. cerevisiae deletion strains, locus YLR085C, strain ARP6, stronger effect = lower value 0.997 | S. cerevisiae deletion strains, locus YLR262C, strain YPT6, stronger effect = lower value 1.08 | S. cerevisiae deletion strains, locus YML094W, strain GIM5, stronger effect = lower value 0.993 | S. cerevisiae deletion strains, locus YMR219W, strain ESC1, stronger effect = lower value 1.01 | S. cerevisiae deletion strains, locus YMR263W, strain SAP30, stronger effect = lower value 0.958 | S. cerevisiae deletion strains, locus YMR307W, strain GAS1, stronger effect = lower value 1.01 | S. cerevisiae deletion strains, locus YNL128W, strain TEP1, stronger effect = lower value 1.01 | S. cerevisiae deletion strains, locus YNL153C, strain GIM3, stronger effect = lower value 1.01 | S. cerevisiae deletion strains, locus YNL298W, strain CLA4 (second series), stronger effect = lower value 1.04 | S. cerevisiae deletion strains, locus YNL322C, strain KRE1, stronger effect = lower value 1 | S. cerevisiae deletion strains, locus YNR030W, strain Alg12, stronger effect = lower value 1.03 | S. cerevisiae deletion strains, locus YPL055C, strain LGE1, stronger effect = lower value 0.941 | S. cerevisiae deletion strains, locus YPL241C, strain CIN2, stronger effect = lower value 1.01 | S. cerevisiae deletion strains, locus YPR135W, strain CTF4, stronger effect = lower value 1.1 | S. cerevisiae strains, strain wild type, stronger effect = lower value 1.02

COC(=O)Nc1nc2ccc(S(=O)c3ccccc3)cc2[nH]1 (centres undefined)
inactive: S. cerevisiae deletion strains, locus YAL021C, strain ccr4, stronger effect = lower value 1.01 | S. cerevisiae deletion strains, locus YAL026C, strain drs2, stronger effect = lower value 0.986 | S. cerevisiae deletion strains, locus YAL030W, strain snc1, stronger effect = lower value 0.997 | S. cerevisiae deletion strains, locus YBL061C, strain skt5, stronger effect = lower value 0.995 | S. cerevisiae deletion strains, locus YBR009C, strain hhf1, stronger effect = lower value 0.999 | S. cerevisiae deletion strains, locus YBR023C, strain chs3, stronger effect = lower value 0.993 | S. cerevisiae deletion strains, locus YBR171W, strain sec66, stronger effect = lower value 0.971 | S. cerevisiae deletion strains, locus YBR231C, strain swc5, stronger effect = lower value 0.993 | S. cerevisiae deletion strains, locus YBR279W, strain paf1, stronger effect = lower value 0.994 | S. cerevisiae deletion strains, locus YCL011C, strain gbp2, stronger effect = lower value 1.01 | S. cerevisiae deletion strains, locus YCL016C, strain dcc1, stronger effect = lower value 1.01 | S. cerevisiae deletion strains, locus YCL061C, strain MRC1, stronger effect = lower value 0.994 | S. cerevisiae deletion strains, locus YCL069W, strain vba3, stronger effect = lower value 0.988 | S. cerevisiae deletion strains, locus YCR088W, strain abp1, stronger effect = lower value 0.998 | S. cerevisiae deletion strains, locus YDL005C, strain med2, stronger effect = lower value 0.994 | S. cerevisiae deletion strains, locus YDL040C, strain nat1, stronger effect = lower value 1 | S. cerevisiae deletion strains, locus YDR001C, strain nth1, stronger effect = lower value 0.983 | S. cerevisiae deletion strains, locus YDR069C, strain doa4, stronger effect = lower value 0.99 | S. cerevisiae deletion strains, locus YDR137W, strain rgp1, stronger effect = lower value 0.996 | S. cerevisiae deletion strains, locus YDR159W, strain sac3, stronger effect = lower value 0.966 | S. cerevisiae deletion strains, locus YDR195W, strain ref2 0.969 | S. cerevisiae deletion strains, locus YDR297W, strain sur2, stronger effect = lower value 0.997 | S. cerevisiae deletion strains, locus YDR334W, strain swr1, stronger effect = lower value 0.983 | S. cerevisiae deletion strains, locus YDR335W, strain msn5, stronger effect = lower value 0.973 | S. cerevisiae deletion strains, locus YDR392W, strain spt3, stronger effect = lower value 1 | S. cerevisiae deletion strains, locus YEL003W, strain gim4, stronger effect = lower value 0.962 | S. cerevisiae deletion strains, locus YEL037C, strain rad23, stronger effect = lower value 0.993 | S. cerevisiae deletion strains, locus YEL061C, strain CIN8 (second series), stronger effect = lower value 0.983 | S. cerevisiae deletion strains, locus YER015W, strain faa2, stronger effect = lower value 0.995 | S. cerevisiae deletion strains, locus YER016W, strain bim1, stronger effect = lower value 0.986 | S. cerevisiae deletion strains, locus YER111C, strain swi4, stronger effect = lower value 0.986 | S. cerevisiae deletion strains, locus YER155C, strain BEM2 (second series), stronger effect = lower value 0.953 | S. cerevisiae deletion strains, locus YFR010W, strain ubp6, stronger effect = lower value 0.988 | S. cerevisiae deletion strains, locus YGL167C, strain pmr1, stronger effect = lower value 0.984 | S. cerevisiae deletion strains, locus YGL173C, strain kem1, stronger effect = lower value 0.991 | S. cerevisiae deletion strains, locus YGL227W, strain vid30, stronger effect = lower value 0.986 | S. cerevisiae deletion strains, locus YGL240W, strain doc1, stronger effect = lower value 0.967 | S. cerevisiae deletion strains, locus YGL253W, strain hxk2, stronger effect = lower value 0.998 | S. cerevisiae deletion strains, locus YHR013C, strain ard1, stronger effect = lower value 1.02 | S. cerevisiae deletion strains, locus YHR027C, strain rpn1, stronger effect = lower value 0.989 | [1] 1.03 | S. cerevisiae deletion strains, locus YHR079C, strain IRE1, stronger effect = lower value 1.02 | S. cerevisiae deletion strains, locus YHR142W, strain chs7, stronger effect = lower value 0.994 | S. cerevisiae deletion strains, locus YJL092W, strain hpr5, stronger effect = lower value 0.984 | S. cerevisiae deletion strains, locus YJL095W, strain BCK1 (second series), stronger effect = lower value 1 | S. cerevisiae deletion strains, locus YJL095W, strain BCK1, stronger effect = lower value 0.972 | S. cerevisiae deletion strains, locus YJL115W, strain asf1, stronger effect = lower value 0.985 | S. cerevisiae deletion strains, locus YJL129C, strain trk1, stronger effect = lower value 0.981 | S. cerevisiae deletion strains, locus YJL154C, strain vps35, stronger effect = lower value 0.987 | S. cerevisiae deletion strains, locus YJL164C, strain tpk1, stronger effect = lower value 1.01 | S. cerevisiae deletion strains, locus YJL166W, strain qcr8, stronger effect = lower value 0.975 | [2] 0.984 | S. cerevisiae deletion strains, locus YJR066W, strain TOR1, stronger effect = lower value 0.975 | S. cerevisiae deletion strains, locus YKL160W, strain elf1, stronger effect = lower value 0.99 | S. cerevisiae deletion strains, locus YKR026C, strain gcn3, stronger effect = lower value 0.979 | S. cerevisiae deletion strains, locus YKR091W, strain srl3, stronger effect = lower value 1 | S. cerevisiae deletion strains, locus YLL001W, strain dnm1, stronger effect = lower value 0.976 | S. cerevisiae deletion strains, locus YLL026W, stronger effect = lower value 1 | S. cerevisiae deletion strains, locus YLL041C, strain sdh2, stronger effect = lower value 0.99 | S. cerevisiae deletion strains, locus YLR027C, strain aat2, stronger effect = lower value 0.989 | S. cerevisiae deletion strains, locus YLR113W, strain HOG1, stronger effect = lower value 0.982 | S. cerevisiae deletion strains, locus YLR221C, strain rsa3, stronger effect = lower value 1.01 | S. cerevisiae deletion strains, locus YLR258W, strain gsy2, stronger effect = lower value 0.984 | S. cerevisiae deletion strains, locus YLR262C, strain YPT6 (second series), stronger effect = lower value 0.987 | S. cerevisiae deletion strains, locus YLR320W, strain mms22, stronger effect = lower value 1 | S. cerevisiae deletion strains, locus YLR342W, strain FKS1, stronger effect = lower value 0.991 | S. cerevisiae deletion strains, locus YLR357W, strain rsc2, stronger effect = lower value 0.993 | S. cerevisiae deletion strains, locus YLR370C, strain arc18, stronger effect = lower value 0.998 | S. cerevisiae deletion strains, locus YLR384C, strain iki3, stronger effect = lower value 0.986 | S. cerevisiae deletion strains, locus YML120C, strain ndi1, stronger effect = lower value 0.998 | S. cerevisiae deletion strains, locus YMR058W, strain fet3, stronger effect = lower value 0.993 | S. cerevisiae deletion strains, locus YMR125W, strain sto1, stronger effect = lower value 0.982 | S. cerevisiae deletion strains, locus YMR129W, stronger effect = lower value 0.99 | S. cerevisiae deletion strains, locus YMR205C, strain PFK2, stronger effect = lower value 0.982 | S. cerevisiae deletion strains, locus YMR231W, strain pep5, stronger effect = lower value 0.98 | S. cerevisiae deletion strains, locus YNL071W, strain lat1, stronger effect = lower value 0.994 | S. cerevisiae deletion strains, locus YNL183C, strain NPR1, stronger effect = lower value 0.971 | S. cerevisiae deletion strains, locus YNL209W, strain ssb2, stronger effect = lower value 1.01 | S. cerevisiae deletion strains, locus YNL248C, strain rpa49, stronger effect = lower value 1.01 | S. cerevisiae deletion strains, locus YNL322C, strain KRE1 (second series), stronger effect = lower value 0.998 | S. cerevisiae deletion strains, locus YNR049C, strain mso1, stronger effect = lower value 0.977 | S. cerevisiae deletion strains, locus YOR001W, strain rrp6, stronger effect = lower value 0.982 | S. cerevisiae deletion strains, locus YOR070C, strain gyp1, stronger effect = lower value 0.999 | S. cerevisiae deletion strains, locus YOR080W, strain dia2, stronger effect = lower value 0.974 | S. cerevisiae deletion strains, locus YOR083W, strain WHI5, stronger effect = lower value 0.991 | S. cerevisiae deletion strains, locus YOR106W, strain vam3, stronger effect = lower value 1 | S. cerevisiae deletion strains, locus YOR231W, strain MKK1, stronger effect = lower value 1 | S. cerevisiae deletion strains, locus YOR265W, strain rbl2, stronger effect = lower value 0.992 | S. cerevisiae deletion strains, locus YOR270C, strain vph1, stronger effect = lower value 1 | S. cerevisiae deletion strains, locus YOR290C, strain snf2, stronger effect = lower value 1.01 | S. cerevisiae deletion strains, locus YPL051W, strain arl3, stronger effect = lower value 0.993 | S. cerevisiae deletion strains, locus YPL078C, strain atp4, stronger effect = lower value 0.963 | S. cerevisiae deletion strains, locus YPL106C, strain sse1, stronger effect = lower value 0.99 | S. cerevisiae deletion strains, locus YPL240C, strain hsp82, stronger effect = lower value 1 | S. cerevisiae deletion strains, locus YPL256C, strain CLN2, stronger effect = lower value 1.01
